The panel holds about 83,000 compounds, 20% with a hit somewhere; the sample as a whole holds those more often.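 Values shown are percent growth following 48 h exposure of cells in 96-well plates to a single concentration of compound; below 10 was considered active.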 Unmarked numbers belong to inactive results. Active and inactive are the calls of the source.
System: UACC-62 melanoma
Test: NCI-60 one-dose screen, 48 h (100 = growth as untreated, 0 = no growth, -100 = all killed)
Conditions: 10 µM
Experimental: Growth inhibition of the UACC-62 human tumor cell line is measured as a screen for anti-cancer activity. Cells are grown in 96 well plates and exposed to the test compound for 48 hours. Compounds are tested at a single concentration, which is 10^-5 M for most compounds. The reported endpoint is percent growth (GI% or GIPRCNT), where numbers from 0 - 100% represent growth inhibition, and numbers from -100% - 0 represent cell death. For example, a value of 40 represents 60% growth inhibition. A value of 0 means no net growth occurred over the course of the experiment. A value of -40 indicates 40% of cells at the beginning of the experiment died by the end of the experiment. A value of -100 means all cells are dead at the end of the experiment.
NCI-60 Human Tumor Cell Lines Screen was performed using the standard one-dose NCI protocol, which is described in more detail at https://dtp.cancer.gov/discovery_development/nci-60/default.htm.
Compounds with GIPRCNT values below 10 were considered active. Activity score was based on GIPRCNT using the following formula: […]
Score is 0 for GIPRCNT values of 100 or above, 50 for GIPRCNT values of 0, and 100 for GIPRCNT values of -100.

| SMILES | growth |
| --- | --- |
| CN(C)CCCOc1ccc(NC2=C(Cl)C(=O)C(Nc3ccc(OCCCN(C)C)cc3)=C(Cl)C2=O)cc1 | -74.9% (active) |
| CC[C@@H]1NC(=O)[C@H]([C@H](O)[C@H](C)C/C=C/c2ccc(CN3C(=O)CCCC3=O)cc2)N(C)C(=O)[C@H](C(C)C)N(C)C(=O)[C@H](CC(C)C)N(C)C(=O)[C@H](CC(C)C)N(C)C(=O)[C@@H](C)NC(=O)[C@H](C)NC(=O)[C@H](CC(C)C)N(C)C(=O)[C@H](C(C)C)NC(=O)[C@H](CC(C)C)N(C)C(=O)CN(C)C1=O | 59.4% |
| COc1ccc2nc(-c3ccc(Cl)cc3)cc(-c3nnc(SC/C(=N\O)c4ccccc4)n3-c3ccccc3)c2c1 | 89.4% |
| NC(N)=N/N=C(\N=Nc1ccccc1)c1ccc(Cl)cc1 | -29.6% (active) |
| COc1cc(/C=C/c2cc(/C=C/c3ccc(O)c(OC)c3)n(C(=O)Nc3ccc(C)cc3)n2)ccc1O | -0.493% (active) |
| CCN(CC)CCCC(Nc1c2ccc(Cl)cc2nc2ccc(OC)cc12)c1ccc(F)cc1 (stereo not given) | 109% |
| O=C(CCl)Nc1ccc(Cc2ccc(NC(=O)CCl)cc2)cc1 | -9.18% (active) |
| OCCn1cccn1 | 114% |
| Cc1cccc(N=Cc2ccccc2O)c1C | 95.2% |
| NS(=O)(=O)c1ccc(N2N=C(c3ccccc3)CCC2=O)cc1 | 106% |
| CSc1ccc(-c2cc(-c3ccc(NC(=O)CCCN4CCCC4)cc3)nc(-c3ccc(NC(=O)CCCN4CCCC4)cc3)c2)cc1 | 93.4% |
| Nc1nc(-c2cccnc2)nc2c1sc(=S)n2-c1ccccc1 | 101% |
| Cc1cc(O)ccc1C1=NN(c2ccc(S(C)(=O)=O)cc2)C(=O)CC1 | 52.9% |
| O=C1c2ccccc2C(=O)c2c1ccc1c(=O)n(-c3ccccc3C(F)(F)F)nnc21 | -34.8% (active) |
| Cc1ccc(/C=C/C(=O)C(=O)/C=C/c2ccc(C)cc2)cc1 | 96.7% |
| CC(CN(C)C)Oc1ccc(OC(C)CN(C)C)c2c1C(=O)c1ccccc1C2=O (stereo not given) | 68% |
| COc1ccc(-c2cc(-c3ccc(OC)c(OC)c3)nc(SCCCC(=O)NO)n2)cc1 | -55.2% (active) |
| Nc1cc(Br)c(-c2nn3c(CCC(=O)c4nc5ccccc5[nH]4)nnc3s2)c(Br)c1 | 101% |
| COc1ccc(/C=C2\CCCC3=C2NC(N)=NC3c2ccc(OC)cc2)cc1 (stereo not given) | 68% |
| CCCc1cn(CC(=O)Nc2nc3ccccc3s2)nn1 | 98.1% |

| SMILES | growth |
| --- | --- |
| O=C(O)c1cc([N+](=O)[O-])ccc1Oc1ccccc1 | 103% |
| CC(=O)O[C@@]12CO[C@@H]1C[C@H](O)[C@@]1(C)C(=O)[C@H](O)C3=C(C)[C@@H](OC(=O)[C@H](O)[C@@H](NC(=O)OC(C)(C)C)c4ccccc4)C[C@@](O)([C@@H](OC(=O)c4ccccc4)C12)C3(C)C (stereo not given in full) | 52.5% |
| O=C1CC(SC(=S)C2CCCC2=O)C(=O)N1 (stereo not given) | 102% |
| COc1cc(-c2nc3ccccc3o2)cc(CN2CCCCC2)c1O | -15.3% (active) |
| COc1cc(NC(=O)Nc2cnc(Nc3ccc(N4CCOCC4)cc3)nc2Oc2cccc(OC)c2)cc(OC)c1 | 22.8% |
| O=C1c2ccccc2C(=O)N1CCCCNc1ccccc1 | 96% |
| CCOC(=O)CC(S(=O)(=O)c1ccccc1)S(=O)(=O)c1ccccc1 | 103% |
| COc1cc(NC(=O)C2=C(N3CCOCC3)/C(=C/c3ccc(Cl)cc3)CC2)cc(OC)c1OC | 73.1% |
| Cc1cc(Cl)ccc1Nc1nc(C(F)(F)F)ccc1C(=O)N/N=C/c1c(Cl)cccc1Cl | -12.9% (active) |
| CC(=O)COc1ccc(Cl)cc1Cl | 96.7% |
| NC1=NC(c2ccc(Cl)cc2)C2=C(N1)/C(=C/c1ccc(Cl)cc1)CCC2 (stereo not given) | 74.4% |
| Oc1cccc(-c2nc3sccn3c2-c2ccncn2)c1 | 14.5% |
| O=c1c(Br)ccc(Br)cc1Br | -5.1% (active) |
| CC[C@@H](C(=O)[C@@H](C)[C@@H](O)[C@H](C)[C@@H]1O[C@@H]([C@@H](CC)C(=O)N(CC)CC)CC[C@@H]1C)C1O[C@]2(C=CC(=O)[C@]3(CC[C@@](C)([C@H]4CC[C@](O)(CC)[C@H](C)O4)O3)O2)[C@H](C)C[C@@H]1C (stereo not given in full) | 13% |
| CSc1nc(S(C)(=O)=O)nc2[nH]c(=O)[nH]c12 | 98.9% |
| O=C(CN1CCN(C(=O)c2ccccc2)CC1)Nc1ccccc1SCc1ccccc1 | 52% |
| O=C(CCc1nnc2sc(-c3cc(O)c(O)c(O)c3)nn12)c1nc2ccccc2[nH]1 | 104% |
| CCCCN1C(=O)CC(SC2CC(=O)N(CCCC)C2=O)C1=O (stereo not given) | 96.6% |
| COc1ccccc1-n1c(-c2sc(NC(C)=O)nc2C)n[nH]c1=S | 98.5% |
| CC(CN(C)C)Oc1ccccc1NC1=C(Cl)C(=O)C(Nc2ccccc2OC(C)CN(C)C)=C(Cl)C1=O (stereo not given) | -84.5% (active) |

Reference: PubChem BioAssay (NCI)
